A selection: hits, their analogues and other compounds. The true share with any hit is near 2.7%.
ALOX12 inh – blocks human arachidonate 12S-lipoxygenase | hit rate 1.1% among 580,000 | P18054 | Potency, µM (series often up to 108 µM), for inactives: top-dose activity change, negative = inhibition, most hits filed as inhibitors | purified 12hLO, xylenol orange hydroperoxide absorbance; note: potency is the fitted concentration of half-maximal effect; % is set by controls: 0 for no effect and ±100 for the full control effect
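Purified human 12hLO at 150 nM in 25 mM Hepes, 0.01% Triton X-100, pH 7.0, preincubated 15 min at room temperature with compound. Reaction started with 40 uM arachidonic acid, 30 min at room temperature. Hydroperoxide measured by Fe-xylenol orange, 573/405 nm absorbance ratio.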
A549 viability – kills or reduces viability of A549 cells in Nrf2 counter-screen; A549 ARE-Fluc cells, CellTiter-Fluor viability, 18-24 h; Potency, µM (top dose mostly 46 µM), for the others: at the highest dose activity change, negative = cytotoxicity, usual class: inhibitors; hit rate 0.16% among 390,000; note: potency is the fitted concentration of half-maximal effect; % is set by controls: 0 for no effect and ±100 for the full control effect
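A549 ARE-Fluc cells in 5% FBS OPTI-MEM, 5000 cells/well, rested 2 h then exposed to compounds in concentration-response for 18-24 h at 37 °C. Viability by CellTiter-Fluor fluorescence (Ex 405/Em 525) after 30 min; luciferase luminescence (BugLite, 15 min, RT) read afterwards.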
ERG Ets-DNA blk – blocks human ERG Ets domain binding to DNA; P11308; fluorescence polarization, His-ERG Ets domain / labelled DNA; Potency, µM (titrated, usually from 76.9 µM), without a hit: top-dose FP activity, negative = inhibition, usual class: inhibitors; hit rate 0.028% among 370,000; AID 624246; active = well fitted inhibition curve with a large enough effect in the polarisation, with a control signal flat; inconclusive = small, poorly fitted or top-dose-only effect, or effect the other way, or a change in a side signal; inactive = no such curve, though single readings can be large or run the other way; the % refers to the polarisation;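 note: polarization taken with two DNA probes labelled with fluorescein and Texas red; potency is the fitted concentration of half-maximal effect; % of control where 0% means no effect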
Target sequence (P11308 whole entry, looked up, the tested form may be a part): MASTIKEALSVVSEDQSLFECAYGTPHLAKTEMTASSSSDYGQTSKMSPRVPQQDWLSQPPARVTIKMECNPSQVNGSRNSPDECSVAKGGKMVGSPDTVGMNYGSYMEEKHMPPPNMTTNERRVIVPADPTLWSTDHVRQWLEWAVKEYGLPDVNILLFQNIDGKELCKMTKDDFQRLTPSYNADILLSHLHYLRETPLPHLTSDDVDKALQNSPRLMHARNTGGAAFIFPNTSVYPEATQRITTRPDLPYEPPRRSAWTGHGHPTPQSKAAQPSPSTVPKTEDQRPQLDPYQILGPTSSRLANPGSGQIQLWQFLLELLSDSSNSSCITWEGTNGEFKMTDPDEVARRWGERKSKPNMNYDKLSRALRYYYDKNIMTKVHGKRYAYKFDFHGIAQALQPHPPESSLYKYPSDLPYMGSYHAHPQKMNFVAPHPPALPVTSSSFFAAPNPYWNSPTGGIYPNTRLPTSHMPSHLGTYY
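His-tagged ERG Ets domain (1 uM in the protein solution; 300mM KCl, 50mM Tris-HCl, 1mM EDTA, 1mM DTT, pH 7.5) received compound, then a probe mix of 5 nM fluorescein-DNA and 100nM Texas-615-DNA. Fluorescence polarization was read for both dyes.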
Nrf2 inh – Nrf2 pathway inhibition | AID 504444 | Potency, µM (highest dose often 46 µM), for the others: at the top dose activity change, negative = inhibition, actives largely listed as inhibitors | hit rate 2.1% among 360,000 | A549 ARE-Fluc reporter, luciferase luminescence, 18-24 h; note: potency is the fitted concentration of half-maximal effect; % is set by controls: 0 for no effect and ±100 for the full control effect; nearly all actives have a fitted effect of over 60% in size
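A549 ARE_Fluc cells (5000/well, 5% FBS OPTI-MEM) pre-incubated 2 h, then treated with compounds 18-24 h at 37C/5% CO2 in concentration-response. CellTiter-Fluor viability read first; BugLite luciferase luminescence after 15 min at room temperature gives Nrf2 activity.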
Nrf2 ARE act – activators of Nrf2 (ARE) signaling; AREc32 ARE-luciferase reporter (MCF7-derived line), luminescence, 24 h; Potency, µM (series often up to 46.1 µM), inactives show top-dose activation, usual class: activators; hit rate 0.31% among 410,000; AID 624171; note: potency is the fitted concentration of half-maximal effect; % of control where 0% means no effect; nearly all actives have a fitted effect of over 65% in size
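Reporter line AREc32 (ARE-Fluc), seeded overnight in OPTI-MEM with 5% FBS; compound pin-transferred, 24 hr at 37 deg C, 5% CO2; luminescent read-out.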
LDHA block – inhibitors of human lactate dehydrogenase A; P00338; purified LDHA, NADH/diaphorase-resazurin fluorescence; hits give low values; activity change, % (values are at about 110 or 230 µM); hit rate 0.15% among 480,000; AID 1347041; in the data active = activity change below about -30%; inconclusive = mostly about -25% to -30%;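 note: plate controls were DMSO wells for no effect and wells without enzyme for full effect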
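Human LDH5 (2 nM) was incubated with 0.06 mM NADH and 0.2 mM pyruvate for 5 min at room temperature in Tris pH 7.4. Remaining NADH was coupled through diaphorase/resazurin, and resorufin fluorescence was read at 0 and 20 min.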
Active calls of the source: *; u = inconclusive; x = not tested or not shown; [ ] = another dose, or the depositor's remark. Unless noted, calls come from the whole dose curve; as a rule, active = well fitted curve in the direction sought with a large enough effect; inconclusive = small, poorly fitted or top-dose-only effect, or another doubt; inactive = no such curve, though single readings can be large; an effect the other way counts as inactive or inconclusive.

SMILES | ALOX12 inh | A549 viability | ERG Ets-DNA blk | Nrf2 inh | Nrf2 ARE act | LDHA block
CC(NC(=O)c1ccc(Cl)o1)c1ccc(C(F)(F)F)cc1 (configuration not stated) | 3.1% | x | x | x | x | 6.9
Cc1cccc(NC(=O)C2(C#N)C(c3ccccc3)C2(C)C(=O)c2ccccc2)c1 (configuration not stated) | u | x | x | x | x | 25.7
O=S(=O)(Nc1cccc2c1CCCC2)c1ccccc1 | -50.7% | x | x | x | x | -0.8
CCC(NC(=S)NCc1ccc(F)cc1)c1ccc(C(C)C)cc1 (configuration not stated) | u | -10.9% | 3.9% | u | 2.3% | -1.1
COc1cc(-c2ccc(Nc3ccccc3C(=O)O)c(OC)c2)ccc1Nc1ccccc1C(=O)O | 35.5µM* | u | u | u | -0.8% | 25.1
CC(C)(C)c1ccc(-c2csc(NC=C(C#N)C#N)n2)cc1 | u | x | x | x | x | -1.4
Cc1ccc(C(=O)Nc2ccc3oc(-c4ccc(F)cc4)nc3c2)cc1 | u | x | x | x | x | -2.1
O=C(NCC1CCCO1)NC1(C(F)(F)F)Oc2ccccc2O1 (configuration not stated) | 0.0% | u | -1.4% | u | 15.8µM* | 6.0
COCCn1c(C)cc(C(=O)CSc2nnc(C)s2)c1C | 5.6% | -1.9% | 4.3% | 14.6µM* | -1.4% | -4.5
O=c1c2ccccc2nc(COc2ccccc2)n1/N=C/c1ccc(O)cc1O | -15.5% | -10.1% | -3.2% | 25.9µM* | -0.6% | -1.1
O=C(NC(=S)Nn1cnnc1)c1ccccc1 | 35.5µM* | -5.4% | -0.4% | 11.9% | 0.4% | 0.7
CC(=O)Nc1ccc(NC(=O)C(c2ccccc2)N2Cc3ccccc3C2=O)cc1 (configuration not stated) | u | 15.8% | 5.1% | u | -0.7% | 2.4
CNC(=O)CCNC(=O)c1cc(-c2ccc(OC)cc2)nc2ccccc12 | 2.3% | x | x | x | x | -4.1
COc1ccc(C(=O)NNc2ccccc2)cc1 | -11.7% | -2.0% | -0.9% | 0.4% | 0.4% | -7.5
CCCCN(C)Cc1ccc(OCc2ccccc2)cc1 | u | x | x | x | x | 4.7
Cc1ccc([N+](=O)[O-])c(C(=O)N/N=C/c2cccs2)c1 | 0.0% | -2.8% | 14.0% | 9.2µM* | 0.5% | -2.2
C=CCc1ccccc1OCC(O)CN1CCN(c2ccc(OC)cc2)CC1 (configuration not stated) | 0.0% | 4.0% | -5.5% | -14.7% | 0.5% | 5.6
Nc1c(Cl)ncnc1NCCO | 0.3% | -0.7% | -11.0% | 5.3% | -0.2% | -1.0
c1cncc(-c2cc(NCc3cccs3)ncn2)c1 | 39.8µM* | x | x | x | x | x
COc1ccc(OC)c(-c2csc(NC(=O)Cc3ccc(F)cc3)n2)c1 | -12.5% | -1.6% | 1.3% | u | 1.0% | -8.4
C=CCNC(=O)NC(=O)CN(C)c1ccc2ccccc2c1 | u | x | x | x | x | 24.6
COC(=O)c1cc(S(=O)(=O)N2CCOCC2)c(Cl)cc1N1CCOCC1 | 0.0% | -3.9% | 3.0% | -18.0% | 0.3% | -7.5
CC(C)N(C(=O)CSc1nc(Cc2ccccc2)nc2ccccc12)C(C)C | -8.7% | 2.9% | 4.0% | 18.4µM* | 1.7% | -6.7
COc1ccccc1C(=O)N1CCN(c2oc(-c3ccc(F)cc3)nc2C#N)CC1 | 3.5% | x | x | x | x | 10.4
N#Cc1ccc(/C=C/c2nc3c(ccc4ccccc43)s2)cc1 | u | x | x | x | x | 6.2
SMILES | ALOX12 inh | A549 viability | ERG Ets-DNA blk | Nrf2 inh | Nrf2 ARE act | LDHA block
COc1ccc(C2(c3ccc(O)cc3O)CC(c3ccccc3Cl)NC(=S)N2)cc1 (configuration not stated) | 17.8µM* | 2.1% | 12.4% | 12.4% | -0.6% | -5.5
N#C/C(=C/C1=Cc2cc(Cl)ccc2OC1)c1nc2ccccc2[nH]1 | 15.8µM* | x | x | x | x | 9.8
Cc1cccc(C)c1-n1c(=O)c2nc3ccccc3nc2c2ccccc21 | -20.2% | x | x | x | x | x
O=[N+]([O-])c1cccc(-c2n[nH]c(=S)n2-c2ccc(Br)cc2)c1 | u | -0.5% | -3.8% | u | -0.1% | -31.8*
COc1ccc(S(=O)(=O)N(CCc2ccccc2)CC(=O)NC(C)C)cc1 | 31.6µM* | -2.3% | -6.4% | x | -0.8% | -14.2
COc1ccc(C)cc1NC(=O)CN1C(=O)NC(c2ccc(C)cc2)C2=C1COC2=O (configuration not stated) | 3.6% | x | x | x | x | x
COc1cc(OC)nc(NC(=S)NC(=O)c2ccccc2)n1 | -9.9% | 25.2% | 3.5% | 10.9% | 11.2µM* | -3.7
O=c1[nH]c2ccccc2c(-c2ccccc2)c1Sc1nc2ccccc2s1 | u | x | x | x | x | -0.9
Cc1cccc(NC(=O)CSC2=C(C#N)C3(CCC(C(C)(C)C)CC3)C(C#N)C(=O)N2)c1 (configuration not stated) | -6.0% | x | x | x | x | -21.8
O=C(c1cccc(Cl)c1)N1CCC2(CC1)Cc1ccccc1NC2=O | 15.1% | x | x | x | x | x
Cc1sc(NC(=O)Cn2[nH]c(=O)c3ccccc3c2=O)nc1-c1ccccc1 | -3.7% | -16.4% | -2.3% | 16.4µM* | 0.4%[9.22 µM] | -5.9
Cc1ccc(NC(=S)NCCSc2ccc(Cl)cc2)cc1 | 39.8µM* | -19.4% | -2.2% | u | -0.7% | -10.6
Cc1cc(C(F)(F)F)c(C#N)c(SCC#N)n1 | u | x | x | x | x | 5.1
Cc1cc(OCC(=O)Nc2ccncc2)cc(C)c1Cl | 8.0% | 0.9% | 1.2% | 13µM* | 1.9% | 2.4
Cc1cccc(OCc2nc(C)c(C(=O)Nc3cc(C)ccc3C)s2)c1 | -8.2% | x | x | x | x | -35.3*
Cc1oc2cc(O)ccc2c(=O)c1-c1nncn1-c1ccccc1 | -3.5% | 2.1% | 35.5µM* | -13.6% | -0.2% | 5.5
CC1=C(C(=O)Nc2ccccc2)C(c2ccc(Br)cc2)NC(=S)N1 (configuration not stated) | u | x | x | x | x | 9.4
COC(=O)c1ccccc1NC(=O)C1CC(c2ccc(F)cc2)=NO1 (configuration not stated) | -17.9% | -7.0% | 0.5% | 4.11µM* | 1.8% | -9.4
Fc1ccc(-c2[nH]ncc2CNCc2cccc(Cn3cccn3)c2)cc1 | 17.8µM* | x | x | x | x | 2.5
CC(=O)N1N=C(c2ccc(Cl)cc2)CC1c1ccc([N+](=O)[O-])cc1 (configuration not stated) | 4.5% | -5.3% | -1.6% | u | -0.2%[9.22 µM] | -4.1
O=S(=O)(Nc1cccc2cccnc12)c1cccs1 | x | u | x | 18.4µM* | x | 9.1
CCOC(=O)c1cccc(NC(=O)c2ccc(NC(=O)c3ccco3)cc2)c1 | 128.5% | -10.9% | -10.8% | 20.6µM* | 4.6% | -12.7
